# ChEMBL document CHEMBL3433997, “St. Jude Leishmania screening dataset” (2016)
# Columns and labels:
# Type in all cases: functional
# [1] = target: Solute carrier family 2, facilitated glucose transporter member 1 (Homo sapiens) (UniProt P11166); assay: ST_JUDE_LEISH: Cytotoxicity at 2uM final concentration against transgenic Leishmania Mexicana promastigotes LmGLUT1 that are glucose transport deficient and complemented with the human glucose transporter GLUT1. Activity is measured by DNA content using SYBR green in vitro
# [2] = target: Hexose transporter 1 (Plasmodium falciparum) (UniProt O97467); assay: ST_JUDE_LEISH: Cytotoxicity at 2uM final concentration against transgenic Leishmania Mexicana promastigotes LmPfHT that are glucose transport deficient and complemented with the Plasmodium falciparum hexose transporter. Activity is measured by DNA content using SYBR green in vitro
# [3] = target: Glucose transporter (Leishmania mexicana) (UniProt O61059); assay: ST_JUDE_LEISH: Cytotoxicity at 2uM final concentration against transgenic Leishmania Mexicana promastigotes LmGT2 that are glucose transport deficient and complemented with the L. Mexicana glucose transporter 2. Activity is measured by DNA content using SYBR green in vitro
# Sequence of Solute carrier family 2, facilitated glucose transporter member 1 (Homo sapiens) (P11166 whole entry): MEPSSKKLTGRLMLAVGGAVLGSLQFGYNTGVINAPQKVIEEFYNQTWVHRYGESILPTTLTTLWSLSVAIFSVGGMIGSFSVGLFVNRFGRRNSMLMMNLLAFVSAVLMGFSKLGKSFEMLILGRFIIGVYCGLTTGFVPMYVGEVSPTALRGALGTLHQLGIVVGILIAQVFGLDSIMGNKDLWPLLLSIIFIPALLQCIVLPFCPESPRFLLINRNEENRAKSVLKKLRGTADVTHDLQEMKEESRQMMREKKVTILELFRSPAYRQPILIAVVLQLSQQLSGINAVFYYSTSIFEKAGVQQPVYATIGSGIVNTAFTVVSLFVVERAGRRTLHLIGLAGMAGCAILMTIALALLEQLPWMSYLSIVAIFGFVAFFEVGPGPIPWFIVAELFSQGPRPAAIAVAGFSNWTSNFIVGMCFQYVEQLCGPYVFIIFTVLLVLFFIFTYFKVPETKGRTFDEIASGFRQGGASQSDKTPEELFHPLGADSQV
SMILES,inhibition [1],inhibition [2],inhibition [3]
CCCCCCNc1c2ccccc2nc2ccccc12,4.99%,9.27%,3.25%
Cc1cc(C(=O)Nc2ccc3c(c2)CCN3C2CCN(Cc3cccc4cc[nH]c34)C2)no1 (centres undefined),2.23%,1.71%,3.09%
COc1cc(F)c2nccc([C@@H](O)CN3CCC(NCc4ccc5c(n4)NC(=O)CS5)CC3)c2c1,-0.92%,-1.04%,-1.38%
N=C(N)NC(=O)Nc1cc(Br)c(Cl)c(C(F)(F)F)c1,4.79%,3.32%,0.66%
Cc1nc(C)c(CC(=O)Nc2ccc(-c3ccc(-c4nc5cc(C(F)(F)F)ccc5[nH]4)s3)cc2)s1,2.35%,2.1%,-0.02%
COc1ccc2nccc([C@@H](O)CN3CCC(NCCOc4ccccc4[N+](=O)[O-])CC3)c2c1,2.3%,2.26%,0.09%
Cn1nc(-c2ccc(NC(=O)Nc3cc(C(F)(F)F)ccc3F)cc2)c2cnc(NCCc3c[nH]cn3)nc21,3.35%,3.29%,2.46%
COc1ccc(CCNCCCCNCCc2ccc(OC)c3ccccc23)c2ccccc12,64.4%,55.5%,102%
Cn1nccc1C(=O)NCCNCc1ccc(-c2cccc(-c3nc4ccccc4[nH]3)c2)cc1,-0.28%,-0.94%,0.68%
O=C(NC1CCN(c2ccc(F)cc2[N+](=O)[O-])CC1)c1cccs1,4.31%,3.82%,2.71%
COc1ccc2c(=NN=Cc3ccccc3F)cc(C)[nH]c2c1,1.77%,1.74%,0.39%
COc1ccc2c(NN=CC=Cc3ccccc3)ccnc2c1,9.5%,6.81%,11.6%
O=C(Nc1ccccc1)N(Cc1ccccc1-c1cccc(CNC2CCCC2)c1)C1CCN(Cc2ccccc2)CC1,0.15%,1.64%,4.91%
O=c1nc2[nH]c3ccccc3n2c(=O)[nH]1,3.69%,2.18%,3.41%
COc1ccc(-c2cnc(N)c(-c3ccc(O)c(OC)c3)c2)cn1,0.58%,0.38%,1.13%
Cc1[nH]c(C)c(-c2ccc(-c3cc(C(F)(F)F)cc(C(F)(F)F)c3)nc2)c(=O)c1Br,4.9%,5.44%,5.42%
COc1ccc(CNC2CCN(C)CC2)cc1-c1ccc(OC)c(S(=O)(=O)NCc2ccccc2)c1,1.01%,1.62%,0.01%

SMILES,inhibition [1],inhibition [2],inhibition [3]
COc1ccc(-c2ccc(NC(=O)c3cccc(Cl)c3)cc2)cc1CNC(C)C,4.75%,5.52%,1.96%
Cc1c(C)n(Cc2ccccc2)c2ncnc(OC3CCN(CC(=O)NCC4CC4)CC3)c12,1.84%,0.12%,0.21%
Fc1cccc(COc2ccc(-n3ccc4c(NCCCn5ccnc5)ncnc43)cc2Cl)n1,1.74%,2.45%,1.59%
CCCn1cnc2cc(C(=O)Nc3ccc(-c4cccc(CN(C)C)c4)cc3)ccc2c1=O,55%,3.03%,5.21%
CO/C(=C\C=C\c1cc2cc(Cl)c(Cl)cc2[nH]1)C(=O)NC1CCN(CCCc2ccccc2)CC1,0.89%,1.14%,2.46%
CCNc1cc(C)nc(Nc2ccc(NC(=O)Cc3ccc(OC)cc3)cc2)n1,10.8%,10.1%,4.74%
O=C(Nc1ccc(-c2cccc(-c3nc4cc(C(F)(F)F)ccc4[nH]3)c2)cc1)c1ccoc1,4.69%,3.58%,3.22%
COc1ccc(NC(=O)[C@H](Cc2ccccc2)Nc2cc(C)nc(NCCOc3ccccc3)n2)cc1,4.06%,2.78%,2.55%
OC[C@H]1CCCN1CC#Cc1cc2c(Nc3ccc(OCc4cccc(F)c4)c(Cl)c3)ncnc2s1,3.54%,3.56%,2.65%
COc1ccc(CCNCCCCCNCCc2ccc(Cl)cc2)cc1OC,7.58%,6.09%,6.63%
Cc1ccc(Cn2cnc(N3CC(C)NC(C)C3)cc2=O)cc1NC(=O)Nc1ccc(-c2ccccc2)cc1 (centres undefined),-0.2%,-0.46%,-0.19%
C[C@H](Cc1ccc(OCCCCCCOc2ccc(C[C@@H](C)N[C@H](C)c3ccccc3)cc2)cc1)NC[C@H](O)c1cccc(Cl)c1,106%,94%,82.4%
COCCOc1cc(C)c(C2CCN(CCCCNC(=O)c3ccc(NC(=O)c4ccc(Cl)cc4)cc3)CC2)cc1C,8.26%,7.14%,8.98%
NS(=O)(=O)c1ccccc1Nc1nc(Nc2ccc(N3CCOCC3)cc2)nc2c1CCC2,11.1%,4.49%,3.91%
Cc1cccc2nc(-c3cccc(-c4cccc(NC(=O)NC5CC5c5ccccc5)c4)c3)[nH]c12 (centres undefined),1.8%,2.2%,5.21%
CCOc1ccc(-c2nonc2NC(=O)c2ccccc2F)cc1OCC,-0.17%,1%,1.47%
